Entries with a potency or affinity are not part of this list.
Test system: Klebsiella pneumoniae
Conditions: Concentration 20 uM; ASSAY_TEST Inhibition of Bacterial Growth; detection method Absorption (OD600); MEDIA CAMHB; plate type 384well; NBS; CORNING #3640; time 18 hr

Structure (SMILES)	Inhibition
CCCCC[C@H](O)/C=C/[C@H]1[C@H](O)CC(=O)[C@@H]1CCCCCCC(=O)O [ALPROSTADIL]	7.2%
CC(=O)CCCCn1cnc2c1c(=O)n(C)c(=O)n2C [LOMIFYLLINE]	10.43%
CCCc1nc2c(C)cc(-c3nc4ccccc4n3C)cc2n1Cc1ccc(-c2ccccc2C(=O)O)cc1	15%
OC[C@H]1O[C@@H](Oc2cc(O)cc(/C=C/c3ccc(O)cc3)c2)[C@H](O)[C@@H](O)[C@@H]1O [PICEID]	6.92%
CC(=O)[C@@]1(O)CC[C@H]2[C@@H]3C[C@H](C)C4=CC(=O)CC[C@]4(C)[C@H]3CC[C@@]21C	2.71%
O=C1[C@H](CC[C@H](O)c2ccc(F)cc2)[C@@H](c2ccc(O)cc2)N1c1ccc(F)cc1 [EZETIMIBE]	2.21%
CC(C)(C)NCC(O)COc1cccc2c1CC(O)C(O)C2 (configuration not stated) [NADOLOL]	10.61%
C=C1/C(=C\C=C2/CCC[C@]3(C)[C@@H]([C@H](C)/C=C/[C@@H](O)C4CC4)CC[C@@H]23)C[C@@H](O)C[C@@H]1O [CALCIPOTRIENE]	16.21%
CN(C)CCCSc1ccccc1NC(=O)/C=C/c1ccccc1.Cl.O	18.81%
CN(C/C=C/C#CC(C)(C)C)Cc1cccc2ccccc12.Cl [TERBINAFINE HYDROCHLORIDE]	11.69%
CCCCC(=O)N(Cc1ccc(-c2ccccc2-c2nnn[nH]2)cc1)[C@H](C(=O)O)C(C)C	7.53%
CCCCC1=NC2(CCCC2)C(=O)N1Cc1ccc(-c2ccccc2-c2nnn[nH]2)cc1 [IRBESARTAN]	7.4%
CC(=CCC1=C(C)C(=O)c2ccccc2C1=O)CCCC(C)CCCC(C)CCCC(C)C (configuration not stated)	6.75%
CC(N/C(=N\C#N)Nc1ccncc1)C(C)(C)C.O (configuration not stated)	0.13%
CN(C)[C@@H]1C(=O)C(C(=O)NCN2CCCC2)=C(O)[C@@]2(O)C(O)=C3C(=O)c4c(O)cccc4[C@@](C)(O)C3CC12 (some centres not stated)	7.32%
CCN(CC)CC1CCCCN1CC(=O)N1c2ccccc2C(=O)Nc2cccnc21 (configuration not stated) [OTENZEPAD]	12.92%
CCCN1CCCC[C@H]1C(=O)Nc1c(C)cccc1C.Cl [ROPIVACAINE HYDROCHLORIDE]	12.03%
Cl.Nc1c2c(nc3ccccc13)CCCC2 [TACRINE HYDROCHLORIDE]	15.67%
CCC(=O)OCC(=O)[C@@]1(OC(=O)CC)[C@@H](C)C[C@H]2[C@@H]3CCC4=CC(=O)C=C[C@]4(C)[C@@]3(Cl)[C@@H](O)C[C@@]21C [BECLOMETHASONE DIPROPIONATE]	7.24%

Structure (SMILES)	Inhibition
CN(C)CCC[C@@]1(c2ccc(F)cc2)OCc2cc(C#N)ccc21.O=C(O)C(=O)O [ESCITALOPRAM OXALATE]	13.63%
Nc1ncnc2c1ncn2[C@@H]1O[C@H](CO)[C@@H](O)[C@@H]1O [VIDARABINE]	13.1%
CC1(C)O[C@@H]2C[C@H]3[C@@H]4C[C@H](F)C5=CC(=O)C=C[C@]5(C)[C@@]4(F)[C@@H](O)C[C@]3(C)[C@]2(C(=O)CO)O1 [FLUOCINOLONE ACETONIDE]	-0.92%
CN1C(=O)CC[C@H]1c1cccnc1 [COTININE]	5.32%
CSc1nc2cc(Cl)c(Oc3cccc(Cl)c3Cl)cc2[nH]1 [TRICLABENDAZOLE]	-0.37%
CC1(C)O[C@@H]2C[C@H]3[C@@H]4C[C@H](F)C5=CC(=O)C=C[C@]5(C)[C@H]4[C@@H](O)C[C@]3(C)[C@]2(C(=O)CO)O1 [FLUNISOLIDE]	10.74%
Cl.Clc1ccc2nsnc2c1NC1=NCCN1 [TIZANIDINE HYDROCHLORIDE]	10.36%
CCOC(=O)[C@@H](CCc1ccccc1)N[C@@H](C)C(=O)N1CCC[C@H]1C(=O)O.O=C(O)/C=C\C(=O)O	10.36%
CC(C)C[C@H](NC(=O)[C@@H](O)[C@H](N)Cc1ccccc1)C(=O)O [UBENIMEX]	12.45%
O=C(O)c1cc(-c2ccc(F)cc2F)ccc1O [DIFLUNISAL]	3.43%
CCCCc1nc(Cl)c(CO)n1Cc1ccc(-c2ccccc2-c2nnn[n-]2)cc1.[K+] [LOSARTAN POTASSIUM]	7.23%
O=C(CCCN1CC=C(n2c(=O)[nH]c3ccccc32)CC1)c1ccc(F)cc1 [DROPERIDOL]	9.88%
CN[C@@H]1[C@H](O)[C@H](NC)[C@H]2O[C@@]3(O)C(=O)C[C@@H](C)O[C@H]3O[C@@H]2[C@H]1O.Cl.Cl.Cl.O.O.O	37.26%
CC[C@H]1OC(=O)[C@H](C)C(=O)[C@H](C)[C@@H](O[C@@H]2O[C@H](C)C[C@H](N(C)C)[C@H]2O)[C@](C)(OC)C[C@@H](C)C(=O)[C@H](C)[C@@H]2N(CCCCn3cnc(-c4cccnc4)c3)C(=O)O[C@@]21C	3.48%
C[C@H](N[C@@H](CCc1ccccc1)C(=O)O)C(=O)N1CCC[C@H]1C(=O)O [ENALAPRILAT ANHYDROUS]	8.45%
CNCCCC12CCC(c3ccccc31)c1ccccc12.Cl [MAPROTILINE HYDROCHLORIDE]	10.44%
O=C1CN(/N=C/c2ccc(-c3ccc([N+](=O)[O-])cc3)o2)C(=O)[N-]1.[Na+] [DANTROLENE SODIUM]	2.98%
COc1ccccc1OCCNCC(O)COc1cccc2[nH]c3ccccc3c12 (configuration not stated) [CARVEDILOL]	14.17%

— ChEMBL document CHEMBL4513141, “CO-ADD screening of NIH (USA) - Clinical Collection” (2021)
